In PubChem BioAssay (NCI):
This is part of a sample that, as a whole, favours compounds with a hit. Of some 83,000 tested, about 20% had one in any assay.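 Negative percent growth values reflect cell death: -40 means 40% of the cells present at the start died, and -100 means all died.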 A number with no mark means an inactive call. The source made the active and inactive calls. How the source made its calls: active means growth percent below 10; inactive means the rest.

Columns and labels:
Assay in all cases: NCI-60 one-dose screen, 48 h (100 = growth as untreated, 0 = no growth, -100 = all killed)
[1] = test system: NCI-H23 lung; conditions: 10 µM
[2] = test system: HOP-92 NSCLC; conditions: 10 µM
[3] = test system: K-562 leukemia; conditions: 10 µM
[4] = test system: MDA-MB-231 breast; conditions: 10 µM
[5] = test system: RXF 393 renal; conditions: 10 µM
[6] = test system: SNB-19 CNS; conditions: 10 µM
[7] = test system: LOX IMVI melanoma; conditions: 10 µM
[8] = test system: UO-31 renal; conditions: 10 µM
[9] = test system: CAKI-1 renal; conditions: 10 µM
[10] = test system: MOLT-4 leukemia; conditions: 10 µM
[11] = test system: SR leukemia; conditions: 10 µM
[12] = test system: OVCAR-8 ovarian; conditions: 10 µM
[13] = test system: HS 578T breast; conditions: 10 µM
[14] = test system: T-47D breast; conditions: 10 µM
[15] = test system: SW-620 colon; conditions: 10 µM
[16] = test system: MDA-MB-468 breast; conditions: 10 µM unless noted
[17] = test system: HCT-15 colon; conditions: 10 µM
[18] = test system: SK-MEL-28 melanoma; conditions: 10 µM
[19] = test system: SK-OV-3 ovarian; conditions: 10 µM

| Structure (SMILES) | growth [1] | growth [2] | growth [3] | growth [4] | growth [5] | growth [6] | growth [7] | growth [8] | growth [9] | growth [10] | growth [11] | growth [12] | growth [13] | growth [14] | growth [15] | growth [16] | growth [17] | growth [18] | growth [19] |
| --- | --- | --- | --- | --- | --- | --- | --- | --- | --- | --- | --- | --- | --- | --- | --- | --- | --- | --- | --- |
| COc1cc2cc(C(=O)N3C[C@@H](CCl)c4c3cc(OC(=O)N3CCN(C(=O)CCC(=O)N5CCN(C)CC5)[C@@H]5CSSC[C@@H]53)c3ccccc43)[nH]c2c(OC)c1OC | -93% (active) | 19.3% | -17.8% (active) | -94.2% (active) | -91.2% (active) | -50.2% (active) | -100% (active) | -65.2% (active) | 13.9% | 0.371% (active) | -12.9% (active) | -32.1% (active) | -15.6% (active) | 1.49% (active) | -23.4% (active) | -91.5% (active) |  |  |  |
| COP(=O)(CC(F)(F)C(F)(F)F)OC | 41.8% | -29.8% (active) | 10.9% | 65.1% |  | 101% | -63.5% (active) |  | 10.3% | 5.72% (active) | 5.42% (active) |  | 75.3% | 13.2% | -15.9% (active) |  | -15.2% (active) | -58.1% (active) |  |
| CC[C@]12C=CCN3CC[C@@]4(c5ccc(OC)cc5N(C)[C@H]4[C@@](O)(C(=O)OC)[C@@H]1OC(=O)CCCC[P+](c1ccc(C)cc1)(c1ccc(C)cc1)c1ccc(C)cc1)[C@@H]32 | -92.4% (active) | -77.9% (active) | 0.797% (active) | -97.2% (active) | -87.6% (active) |  | -94.5% (active) | -96% (active) | -95.2% (active) | -25% (active) | 25.8% |  | -69.9% (active) |  | -88.1% (active) | -92.5% (active) |  |  | -82.3% (active) |
